Measured values taken from PubChem BioAssay (NCI).
This is part of a sample that, as a whole, favours compounds with a hit. Of some 83,000 tested, about 20% had one in any assay.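 Activity criterion: percent growth below 10, measured after cells in 96-well plates were exposed to a single compound concentration for 48 hours.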 Unmarked numbers belong to inactive results. Activity calls are given as the source filed them.

Experiments:
Test in all cases: NCI-60 one-dose screen, 48 h (100 = growth as untreated, 0 = no growth, -100 = all killed)
NCI-H23 lung = conditions: 10 µM unless noted
NCI-H226 lung = conditions: 10 µM unless noted
NCI-H322M lung = conditions: 10 µM unless noted
NCI-H460 lung = conditions: 10 µM unless noted
HOP-92 NSCLC = conditions: 10 µM unless noted
NCI-H522 lung = conditions: 10 µM unless noted
A549/ATCC NSCLC = conditions: 10 µM unless noted
786-0 renal = conditions: 10 µM unless noted
COLO 205 colon = conditions: 10 µM unless noted
DU-145 prostate = conditions: 10 µM unless noted
K-562 leukemia = conditions: 10 µM unless noted
MALME-3M melanoma = conditions: 10 µM unless noted
MDA-MB-231 breast = conditions: 10 µM unless noted
RXF 393 renal = conditions: 10 µM unless noted
SF-268 CNS = conditions: 10 µM unless noted
SF-295 CNS = conditions: 10 µM unless noted
SF-539 CNS = conditions: 10 µM unless noted
M14 melanoma = conditions: 10 µM unless noted
UACC-257 melanoma = conditions: 10 µM
HOP-62 NSCLC = conditions: 10 µM unless noted

In the case of `Cc1ccc(-c2csc3nc(C)c(CCCl)c(=O)n23)cc1`, the growth (NCI-H23 lung) is reported as 87.5%, the growth (NCI-H226 lung) is reported as 78.6% and the growth (NCI-H322M lung) is reported as 98.5%. For the same molecule, the growth (NCI-H460 lung) was 99.5%, the growth (HOP-92 NSCLC) was 80.8% and the growth (NCI-H522 lung) was 88.8%. The growth (A549/ATCC NSCLC) was 98%, the growth (786-0 renal) was 104% and the growth (COLO 205 colon) was 119%. The growth (DU-145 prostate) was 104%, the growth (K-562 leukemia) was 95% and the growth (MALME-3M melanoma) was 107%. For the same molecule, the growth (MDA-MB-231 breast) was 79.9%, the growth (RXF 393 renal) was 106% and the growth (SF-268 CNS) was 91.4%. For the same molecule, the growth (SF-295 CNS) was 104%, the growth (SF-539 CNS) was 108% and the growth (M14 melanoma) was 103%.
`COc1ccc(NC(=O)CSc2nc3ccccc3c(=O)n2Cc2cc(OC)c(OC)c(OC)c2)cc1` gave a growth (NCI-H23 lung) of 92.5%, a growth (NCI-H226 lung) of 88.3% and a growth (NCI-H322M lung) of 94.5%. It also gave a growth (NCI-H460 lung) of 101%, a growth (HOP-92 NSCLC) of 58.8% and a growth (NCI-H522 lung) of 66.7%. The growth (A549/ATCC NSCLC) was 99.3%, the growth (786-0 renal) was 92.5% and the growth (COLO 205 colon) was 107%. The growth (DU-145 prostate) was 95.6%, the growth (K-562 leukemia) was 79.8% and the growth (MALME-3M melanoma) was 88.2%. It also gave a growth (MDA-MB-231 breast) of 73.8%, a growth (RXF 393 renal) of 82.9% and a growth (SF-268 CNS) of 85.1%. It also gave a growth (SF-295 CNS) of 106%, a growth (SF-539 CNS) of 79% and a growth (UACC-257 melanoma) of 94.3%. The growth (M14 melanoma) was 99.4%.
For `CC(Cc1nnc(SCC(=O)Nc2ccc(I)cc2)n1N)c1ccccc1` (stereo not drawn), the growth (NCI-H23 lung) was 99.8%, the growth (NCI-H226 lung) was 87.2% and the growth (NCI-H322M lung) was 95.7%. It also gave a growth (NCI-H460 lung) of 96.1%, a growth (HOP-92 NSCLC) of 76.7% and a growth (NCI-H522 lung) of 82.8%. The growth (A549/ATCC NSCLC) was 100%, the growth (786-0 renal) was 72% and the growth (COLO 205 colon) was 93.9%. It also gave a growth (DU-145 prostate) of 94.5%, a growth (K-562 leukemia) of 87.1% and a growth (MALME-3M melanoma) of 108%. The growth (MDA-MB-231 breast) was 81.8%, the growth (RXF 393 renal) was 53.7% and the growth (SF-268 CNS) was 102%. For the same molecule, the growth (SF-295 CNS) was 127%, the growth (SF-539 CNS) was 94.3% and the growth (M14 melanoma) was 95.3%.
`Oc1ccc(N=Cc2ccccc2)cc1` was tested, and the growth (NCI-H23 lung) was 88.5%, the growth (NCI-H226 lung) was 111% and the growth (NCI-H322M lung) was 103%. The growth (HOP-62 NSCLC) was 115%, the growth (NCI-H460 lung) was 102% and the growth (HOP-92 NSCLC) was 51.9%. It also gave a growth (NCI-H522 lung) of 67.7%, a growth (COLO 205 colon) of 113% and a growth (DU-145 prostate) of 89.5%. The growth (K-562 leukemia) was 32.6%, the growth (MALME-3M melanoma) was 83.5% and the growth (RXF 393 renal) was 114%. The growth (SF-268 CNS) was 95.9%, the growth (SF-295 CNS) was 112% and the growth (SF-539 CNS) was 94.9%. It also gave a growth (UACC-257 melanoma) of 106% and a growth (M14 melanoma) of 91.5%.
`CC[C@H](C)[C@@H]1NC(=O)[C@H]([C@@H](C)O)NC(=O)C(Cc2ccccc2)NC(=O)[C@@H]2CCCN2C(=O)C(C(C)C)NC(=O)C(Cc2ccccc2)NC(=O)CNC(=O)[C@@H]2CCCN2C1=O` (stereo partly drawn) was tested, and the growth (NCI-H23 lung) was 82.5%, the growth (NCI-H226 lung) was 65.8% and the growth (NCI-H322M lung) was 85.3%. The growth (NCI-H460 lung) was 55.7%, the growth (HOP-92 NSCLC) was -18.4% (active) and the growth (NCI-H522 lung) was 55.5%. The growth (A549/ATCC NSCLC) was 56.6%, the growth (786-0 renal) was 39.9% and the growth (COLO 205 colon) was 79.7%. For the same molecule, the growth (DU-145 prostate) was 83.6%, the growth (K-562 leukemia) was 20.9% and the growth (MALME-3M melanoma) was 64%. It also gave a growth (MDA-MB-231 breast) of 26.4%, a growth (SF-268 CNS) of 72.8% and a growth (SF-295 CNS) of 74.2%. The growth (SF-539 CNS) was 83.2%, the growth (UACC-257 melanoma) was 60.7% and the growth (M14 melanoma) was 22.2%.
With `Cc1sc2nc(CSc3nnc(-c4ccco4)o3)[nH]c(=O)c2c1C` the growth (NCI-H23 lung) was 121%, the growth (NCI-H226 lung) was 102% and the growth (NCI-H322M lung) was 131%. The growth (NCI-H460 lung) was 108%, the growth (HOP-92 NSCLC) was 106% and the growth (NCI-H522 lung) was 104%. The growth (A549/ATCC NSCLC) was 101%, the growth (786-0 renal) was 111% and the growth (DU-145 prostate) was 114%. For the same molecule, the growth (K-562 leukemia) was 75.6%, the growth (MALME-3M melanoma) was 128% and the growth (MDA-MB-231 breast) was 106%. The growth (RXF 393 renal) was 98.3%, the growth (SF-268 CNS) was 106% and the growth (SF-295 CNS) was 107%. It also gave a growth (SF-539 CNS) of 122% and a growth (M14 melanoma) of 122%.
Work on `Nc1c(C(=O)c2ccc(F)cc2)sc2nc3c(cc12)CCCC3` yielded a growth (NCI-H23 lung) of 77.9%, a growth (NCI-H226 lung) of 85.4% and a growth (NCI-H322M lung) of 81.3%. The growth (NCI-H460 lung) was 90.3%, the growth (HOP-92 NSCLC) was 61.3% and the growth (NCI-H522 lung) was -2.9% (active). It also gave a growth (A549/ATCC NSCLC) of 70.9%, a growth (786-0 renal) of 85.3% and a growth (COLO 205 colon) of 84.8%. It also gave a growth (DU-145 prostate) of 77.9%, a growth (K-562 leukemia) of 25.8% and a growth (MALME-3M melanoma) of 31.7%. For the same molecule, the growth (MDA-MB-231 breast) was 85.7%, the growth (RXF 393 renal) was 56% and the growth (SF-268 CNS) was 87.4%. The growth (SF-295 CNS) was 72.6%, the growth (SF-539 CNS) was 95.3% and the growth (UACC-257 melanoma) was 95%. It also gave a growth (M14 melanoma) of 71%.
`O=c1oc2cc(OS(=O)(=O)c3ccccc3)c(Cl)cc2c2c1CCCCCC2` showed a growth (NCI-H23 lung) of 80.1%, a growth (NCI-H226 lung) of 81.7% and a growth (NCI-H322M lung) of 95.4%. It also gave a growth (NCI-H460 lung) of 96.1%, a growth (HOP-92 NSCLC) of 65.7% and a growth (NCI-H522 lung) of 73.2%. It also gave a growth (A549/ATCC NSCLC) of 88.2%, a growth (786-0 renal) of 87.7% and a growth (COLO 205 colon) of 94.4%. For the same molecule, the growth (DU-145 prostate) was 93.6%, the growth (K-562 leukemia) was 84.9% and the growth (MALME-3M melanoma) was 106%. The growth (MDA-MB-231 breast) was 89.4%, the growth (RXF 393 renal) was 90.8% and the growth (SF-268 CNS) was 100%. It also gave a growth (SF-295 CNS) of 92.6%, a growth (SF-539 CNS) of 78.4% and a growth (UACC-257 melanoma) of 92.8%. It also gave a growth (M14 melanoma) of 80.3%.
`CCOC(=O)c1cc(/C(=N\O)c2cc(OC)c(OC)c(OC)c2)n2cc(C)cc(C)c12` gave a growth (NCI-H23 lung) of 55.2%, a growth (NCI-H226 lung) of 74.3% and a growth (NCI-H322M lung) of 66.2%. For the same molecule, the growth (NCI-H460 lung) was 4.9% (active), the growth (HOP-92 NSCLC) was 51.9% and the growth (NCI-H522 lung) was -10.6% (active). For the same molecule, the growth (A549/ATCC NSCLC) was 34.9%, the growth (786-0 renal) was 19.1% and the growth (COLO 205 colon) was 11.5%. The growth (DU-145 prostate) was 41.9%, the growth (K-562 leukemia) was 12.5% and the growth (MALME-3M melanoma) was 37.8%. The growth (MDA-MB-231 breast) was 34.7%, the growth (RXF 393 renal) was 36.1% and the growth (SF-268 CNS) was 38.7%. The growth (SF-295 CNS) was 1.85% (active), the growth (SF-539 CNS) was 15.8% and the growth (M14 melanoma) was 10.5%.
